Source: PubChem
Tb PGK inh – blocks T. brucei phosphoglycerate kinase | Potency, µM (series often up to 57.5 µM), for inactives: at the top dose activity change, negative = inhibition, most hits filed as inhibitors | P07378 | 380,000 tested, 0.043% active | AID 602233 | PGK/GAPDH coupled, Kinase-Glo luminescence, 60 min; further: nearly all actives have a fitted effect of over 60% in size
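Recombinant glycosomal PGK reaction used 1,3-bisphosphoglycerate generated in-well by GAPDH (100nM final) in 100mM TEA pH 7.6, 5mM MgCl2, 0.01% Tween-20. After 60 minutes at room temperature, ATP was read by Kinase-Glo Plus luminescence end-point.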
BCR signal inh – blocks chronic active B-cell receptor signaling; ABC-DLBCL IkBa-CBG/CBR reporter, luminescence ratio, 4 h; Potency, µM (top dose mostly 46.1 µM), for inactives: top-dose activity change, negative = inhibition, usual class: inhibitors; 340,000 tested, 0.05% active; active means well fitted inhibition curve with a large enough effect in the signal ratio, with a control signal flat, not every such curve was filed as active; inconclusive means small, poorly fitted or top-dose-only effect, or effect the other way, or a change in a side signal; the % refers to the signal ratio;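 further: plate controls were basal doxycycline-induced cells for no effect and cells given 10 µM MG132 for full effect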
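Doxycycline induced both beetle luciferases in TMD8 lymphoma cells; IKK-driven degradation limits the IkappaBalpha-fused green signal, while red luminescence normalises for cell number and nonspecific effects. Compounds tested up to 46 uM, 4 hrs.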
Pin1 inh – inhibitors of human Pin1. Q13526. Pin1 FP peptide displacement, HiFluor488, 10 min. Potency, µM (doses to about 115 µM), without a hit: top-dose activity, negative = inhibition, usual class: inhibitors. 390,000 tested, 0.009% active; active means well fitted inhibition curve with a large enough effect in the polarisation, with a control signal flat, not every such curve was filed as active; inconclusive means small, poorly fitted or top-dose-only effect, or effect the other way, or a change in a side signal; inactive means no such curve, though single readings can be large or run the other way; the % refers to the polarisation
Target sequence (Q13526 whole entry, looked up): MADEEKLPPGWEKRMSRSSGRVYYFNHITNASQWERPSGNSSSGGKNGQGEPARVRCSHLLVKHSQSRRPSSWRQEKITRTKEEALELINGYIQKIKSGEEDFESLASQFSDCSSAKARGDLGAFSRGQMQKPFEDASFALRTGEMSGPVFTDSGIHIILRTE
B2AR arrestin – agonists driving beta-arrestin recruitment to human beta2-adrenergic receptor; beta-arrestin recruitment to beta2AR, cell-based reporter; Potency, µM (titrated, usually from 46.1 µM), inactives show at the top dose activation, actives largely listed as activators; 330,000 tested, 0.02% active; AID 492947;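 further: 0% = DMSO controls and full agonism = EC100 isoproterenol or metaproterenol; nearly all actives have a fitted effect of over 65% in size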
Target sequence (P07550 whole entry, looked up): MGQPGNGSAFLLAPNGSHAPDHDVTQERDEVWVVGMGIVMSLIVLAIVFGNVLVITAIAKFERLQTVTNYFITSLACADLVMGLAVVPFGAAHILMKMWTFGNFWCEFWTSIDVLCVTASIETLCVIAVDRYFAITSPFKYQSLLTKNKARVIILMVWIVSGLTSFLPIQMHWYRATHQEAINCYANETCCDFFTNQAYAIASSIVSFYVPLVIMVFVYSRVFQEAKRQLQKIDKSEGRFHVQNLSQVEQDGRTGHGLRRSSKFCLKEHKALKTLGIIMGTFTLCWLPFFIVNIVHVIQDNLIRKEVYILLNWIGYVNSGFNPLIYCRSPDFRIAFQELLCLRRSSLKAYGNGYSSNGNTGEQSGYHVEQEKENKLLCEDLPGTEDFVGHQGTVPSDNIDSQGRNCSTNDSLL
Tb PFK block – T. brucei PFK enzyme inhibition. O15648. T. brucei PFK, ADP-Glo luminescence. Potency, µM (doses to about 57.5 µM), for the others: at the highest dose activity, negative = inhibition, most hits filed as inhibitors. 330,000 tested, 0.17% active. AID 485367;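 further: 0% = uninhibited 1x PFK enzyme wells and -100% = no-enzyme wells; nearly all actives have a fitted effect of over 60% in size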
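Compounds were pin-transferred as a titration series up to 57 uM into substrate buffer (0.5 mM F6P, 0.1 mM ATP, pH 8.0), then 1.25 nM PFK was added and reactions ran 45 min before ADP-Glo detection.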
GLS inhibitor – blocks human kidney-isoform glutaminase activity; AID 624170; GLS enzymatic activity, qHTS titration; 410,000 tested, 0.21% active; Potency, µM (top dose mostly 45.5 µM), inactives show top-dose activity change, negative = inhibition, actives largely listed as inhibitors; O94925
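hKGA in 45 mM KH2PO4 (pH 8.2), 0.02% Tween-20 with compound, then 1mM L-Glutamine (stock as added) plus glutamate oxidase/HRP/Amplex red coupling mix. Fluorescence read initially and after 30 min at RT; signal change reflects glutamate formation.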
* = called active by the depositor; i = inactive; ? = inconclusive; · = not tested or not shown; ! = a repeat was not active; [ ] = remark or other dose. Compounds with a hit are over-represented: about 0.42% of the library has one in this group of screens. Unless noted, the call rests on the fitted dose curve; in most records, active means well fitted curve in the direction sought with a large enough effect; inconclusive means small, poorly fitted or top-dose-only effect, or another doubt; inactive means no such curve, though single readings can be large; an effect the other way counts as inactive or inconclusive. Unless noted, on the % scale 0 is the no-effect control and ±100 the full control effect; potency means the concentration at half of the fitted maximal effect.

SMILES	Tb PGK inh	BCR signal inh	Pin1 inh	B2AR arrestin	Tb PFK block	GLS inhibitor
O=C1C(O)=C(O)C(=O)C(O)=C1O	·	·	·	·	·	20µM*
Fc1cccc(Cc2c(-c3ccco3)nc3ccc(Br)cn23)c1	·	·	·	·	·	16µM*
Cc1ccc2c(nc3s/c(=C\c4ccc(-c5ccccc5C(=O)O)o4)c(=O)n32)c1C	-6%	14%	?	-1%	16%	?
COc1cccc(C2c3c(ncn(-c4cccnc4)c3=N)Oc3ccc4ccccc4c32)c1 (stereo not given)	·	·	4%	·	·	·
O=C1CCc2cc([S+](=O)([O-])NC3CCOCC3)ccc2N1	·	·	3%	·	·	·
O=C(Cc1ccc(-n2c(=O)c3ccccc3n(Cc3ccccc3Cl)c2=O)cc1)NCC1CCCO1 (stereo not given)	-6%	2.8µM*	10%	-1%	-2%	-4%
O=C1OC2(c3ccccc31)c1ccccc1-c1ccccc12	i	·	7%	·	·	-16%
CC(C)(C)c1csc(NC(=O)CCS(=O)(=O)c2ccc(F)cc2)n1	-2%	·	·	·	·	0%
CCCCC[C@H](O)/C=C/[C@H]1C=CC(=O)[C@@H]1C/C=C\CCCC(=O)O	·	?	·	-1%	30µM*	·
N#CC(C(=S)Nc1ccccc1)c1nc2ccccc2[nH]1 (stereo not given)	i	?	19%	1.8µM*	-16%	?
COc1ccc(C=O)cc1OS(=O)(=O)c1ccc(NC(C)=O)cc1	-5%	18µM*	-1%	0%	1%	5%
CC1CC(C(F)(F)C(F)(F)F)n2nc(C(=O)O)cc2N1 (stereo not given)	-15%	1%	-12%	-1%	-25%	16µM*
COc1ccc(Nc2nnc(-c3ccc(O)cc3)c3ccccc23)cc1C(N)=O	i	?	-2%	0%	5%	7.9µM*
O=C(O)C1Nc2c(O)cc(Cl)c([N+](=O)[O-])c2C2C=CCC12 (stereo not given)	4.5µM*	2%	·	-1%	?	3.2µM*
COc1cc(C=O)cc(OC)c1OS(=O)(=O)c1ccc(NC(C)=O)cc1	-9%	-3%	1%	-1%	-4%	18%
CO[C@@]1(NC(=O)Cc2cccs2)C(=O)N2C(C(=O)O)=C(COC(N)=O)CS[C@@H]21	-11%	4%	·	-1%	-8%	11µM*!
O=C1CCc2cc(S(=O)(=O)Nc3cccnc3)ccc2N1	·	·	-4%	·	·	·
O=C(CCS(=O)(=O)c1ccc(F)cc1)Nc1nc(-c2ccncc2)cs1	-4%	8%	-1%	0%	21µM*	?
COc1ccc(Cl)cc1-c1n[nH]c(=S)n1C1CCCCC1	6%	10%	0%	0%	1%	4µM*
Cc1cc(C)c2nc3sc(=Cc4ccc(-c5ccccc5C(=O)O)o4)c(=O)n3c2c1	·	·	·	·	·	13µM*
CC=Cc1cc(OC)c2c(c1)C(C)C(c1ccc(O)c(OC)c1)O2 (stereo not given)	17%	·	2%	·	·	8.9µM*
COc1ccc(C2=Nn3c(nnc3-c3ccccc3F)SC2)cc1OC1CCCC1	-1%	5.8µM*	10%	0%	1%	12%
COc1ccc(-c2cc3nc(C)n(N)c(=O)c3s2)cc1	4.5µM*	?	17%	-1%	-27%	-2%
Cn1cc(P(=O)(c2ccccc2)c2ccccc2)c2ccccc21	·	·	-1%	·	·	·
Cn1c(Oc2ccccc2)nc2c1c(=O)n(Cc1ccc(Cl)cc1Cl)c(=O)n2C	-7%	·	-1%	·	·	11µM*
SMILES	Tb PGK inh	BCR signal inh	Pin1 inh	B2AR arrestin	Tb PFK block	GLS inhibitor
CCCNC(C)C(=O)Nc1ccccc1C (stereo not given)	-9%	10%	-2%	3.2µM*	-2%	1%
O=C(CNC(=O)c1cccc(Cl)c1)OC(C(=O)Nc1cc(C(F)(F)F)ccc1Cl)c1ccccc1 (stereo not given)	·	·	20%	·	·	·
Cc1ccc(NC(=O)CN2C(=O)S/C(=C\c3ccc(-c4cccc(C(=O)O)c4C)o3)C2=O)cc1	·	-4%	·	-1%	3%	·
CN1C(=O)c2cccc3c(S(=O)(=O)NCCc4ccccc4)ccc1c23	i	-2%	2%	-1%	0%	0%
Cn1c(=O)c2c(nc(SCc3nn[nH]n3)n2Cc2ccccc2F)n(C)c1=O	0%	0%	?	-2%	-5%	-6%
CCOC(=O)c1sc2nc3c(SCCC#N)cc(C(=O)c4cc(F)ccc4O)cn3c(=O)c2c1C	0%	-3%	?	0%	0%	23%
CC(=O)N[C@H]1[C@H](O[C@@H]2c3ccc(c(Cl)c3)Oc3cc4cc(c3O[C@@H]3O[C@H](CO)[C@@H](O)[C@H](O)C3C)Oc3ccc(cc3Cl)C[C@H]3NC(=O)[C@@H](N)c5ccc(O)c(c5)Oc5cc(O)cc(c5)[C@H](NC3=O)C(=O)N[C@H]4C(=O)N[C@H]3C(=O)N[C@@H]2C(=O)N[C@@H](C(=O)O)c2cc(O)cc(O[C@H]4O[C@H](CO)[C@@H](O)C(O)[C@@H]4O)c2-c2cc3ccc2O)O[C@H](CO)[C@@H](O)[C@@H]1O (stereo not given in full)	·	·	·	·	·	16µM*
C=CCc1ccc(OCCOc2ccc(/C=N/n3cnnc3)cc2OCC)c(OC)c1	2%	23µM*	-5%	0%	1%	-4%
Cc1nc2c(C(=O)NCc3ccccc3Cl)cnn2c(C)c1Cc1ccccc1	-9%	4%	-3%	·	·	-12%
CC1CC(C(F)(F)F)n2nc(C(=O)O)cc2N1 (stereo not given)	3%	-7%	0%	0%	-24%	4%
CC(=O)Nc1ccc(OCc2cccc(C3Nc4ccccc4C(=O)N3Cc3ccco3)c2)cc1 (stereo not given)	·	·	23%	·	·	·
COc1cc(C2Nc3cccc4cccc(c34)N2)cc(OC)c1OC(C)=O	-18%	0%	?	0%	-3%	2%
C/C=C/c1ccc(O)c(OC)c1	-3%	?	0%	-1%	3%	22%
Oc1ccc(/C=N/N2CCN(C3c4ccccc4-c4ccccc43)CC2)cc1O	i	?	-6%	-1%	-5%	11µM*
O=C(O)Cc1cccc(=O)c(O)c1C(=O)O	13µM*	·	·	·	·	2.2µM*
COc1ccc(-n2c(-c3ccc(Cl)cc3Cl)n[nH]c2=S)c(OC)c1	-5%	-3%	-11%	10%	0%	11µM*
CC(=O)Nc1cccc(S(=O)(=O)Nc2ccc(C)c(C)c2)c1	·	·	-2%	·	·	·
NC(=O)C1CCN(c2nc(-c3cccc(C(F)(F)F)c3)cs2)CC1	·	·	-3%	·	·	·
O=C(O)/C=C/c1ccc([N+](=O)[O-])o1	16µM*	4%	-23%	0%	0%	11µM*
O=C(Nc1ccccc1)C1CCN(c2ncc(-c3ccc4c(c3)OCCCO4)s2)CC1	·	·	-2%	·	·	·
O=S(=O)(c1ccc2c(c1)OCCO2)N1CCN(S(=O)(=O)c2ccccc2OC(F)(F)F)CC1	·	·	16%	·	·	·
CC(C)(C)C(=O)Nc1ccc(C(=O)Nc2cccc(Oc3ccc(C(=O)O)c(C(=O)O)c3)c2)cc1	-17%	1%	?	0%	21µM*	9%
CC(=O)c1cc2c(s1)c1cnn(Cc3ccccc3F)c(=O)c1n2C	·	·	-4%	·	·	·
